Compound activity (PubChem BioAssay)
Sampled rows, rich in hits. Any-hit rate of the full collection: about 10%.
HEK cytotox – HEK 293 cell cytotoxicity; HEK 293 viability, ATP luminescence (CellTiter-Glo), 48-72 h; Potency, µM (top dose mostly 115 µM), for inactives: at the top dose activity change, negative = cytotoxicity, most hits filed as inhibitors; 94,000 tested, 6.6% active; also: nearly all actives have a fitted effect of over 60% in size
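Luminescence from cellular ATP, measured with CellTiter-Glo, indicates HEK 293 viability. Cells plated at 250 cells/well are treated with compound for 48 or 72 hr at 37 degree Celsius before reagent addition.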
FLuc inh – inhibitors of firefly (Photinus pyralis) luciferase; P08659; Potency, µM (series often up to 115 µM), usual class: inhibitors; purified P. pyralis luciferase, luminescence, biochemical; 76,000 tested, 2.5% active; also: nearly all actives have a fitted effect of over 65% in size
Target sequence (P08659 whole entry, looked up): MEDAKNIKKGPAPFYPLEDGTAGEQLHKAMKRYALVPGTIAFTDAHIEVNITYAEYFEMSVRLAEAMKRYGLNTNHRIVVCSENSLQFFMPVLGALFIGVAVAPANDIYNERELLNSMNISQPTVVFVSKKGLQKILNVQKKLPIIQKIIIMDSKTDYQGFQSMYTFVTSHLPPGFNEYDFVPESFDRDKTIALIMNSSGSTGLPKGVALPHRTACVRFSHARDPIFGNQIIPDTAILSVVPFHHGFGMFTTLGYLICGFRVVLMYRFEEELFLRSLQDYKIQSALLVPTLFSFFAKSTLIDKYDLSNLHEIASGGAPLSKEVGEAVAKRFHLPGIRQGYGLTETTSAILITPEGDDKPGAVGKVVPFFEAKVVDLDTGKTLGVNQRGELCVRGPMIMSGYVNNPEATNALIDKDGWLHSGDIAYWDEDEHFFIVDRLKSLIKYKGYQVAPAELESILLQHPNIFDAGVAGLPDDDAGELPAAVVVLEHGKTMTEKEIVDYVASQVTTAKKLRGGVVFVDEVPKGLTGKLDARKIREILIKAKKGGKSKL
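Purified 10nM P. pyralis luciferase with 10uM D-luciferin and 10uM ATP in 50mM Tris acetate pH 7.5, 10mM Mg acetate, 0.01% Tween-20, 0.05% BSA. qHTS titration; luminescence read by CCD imager.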
hNpr1 antagonist – antagonists of human natriuretic peptide receptor Npr1. 76,000 tested, 1.6% active. HEK293 hNpr1 GloSensor cGMP, ANP-stimulated luminescence. Potency, µM (titrated, usually from 46.3 µM), for the others: top-dose activity change, negative = inhibition, usual class: inhibitors. P16066; calls by dose curve; also: nearly all actives have a fitted effect of over 60% in size
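Compound pre-incubated 30 min at room temperature on GloSensor-loaded HEK293 cells stably carrying hNpr1 and the pGS-40F cGMP biosensor. Stimulation uses hNppA at 0.1 nM final; luminescence is taken at baseline and 20 min post-agonist.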
GPT2 inhibitor – GPT2 alanine aminotransferase inhibition; Potency, µM (doses to about 57.7 µM), inactives show at the highest dose activity change, negative = inhibition, most hits filed as inhibitors; Recombinant GPT2, coupled pyruvate oxidase/HRP Amplex Red fluorescence; AID 1671188; 100,000 tested, 0.25% active; also: nearly all actives have a fitted effect of over 60% in size
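Inhibition is scored from Amplex Red fluorescence generated when pyruvate oxidase and HRP act on pyruvate released by GPT2. Reactions contain 10ng/uL enzyme, 250uM a-KG and 2mM L-alanine and run 30 min at room temperature.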
3T3 cytotox – kills NIH 3T3 cells; NIH 3T3 viability, CellTiter-Glo ATP luminescence, 48-72 h; Potency, µM (titrated, usually from 96.7 µM), for the others: top-dose activity change, negative = cytotoxicity, actives largely listed as inhibitors; 94,000 tested, 4.3% active; AID 1345082; also: nearly all actives have a fitted effect of over 55% in size
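Cytotoxicity was measured by CellTiter-Glo ATP luminescence after 48 or 72 h compound exposure at 37 °C. Mouse NIH 3T3 fibroblasts were seeded at 400 cells/well and dosed by 23 nL pin transfer.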
* = called active by the depositor; i = inactive; ? = inconclusive; . = no result given; ! = repeats disagree; [ ] = dose if it differs, or a comment. Unless noted, calls follow the shape of the dose curve; as a rule, active = well fitted curve in the direction sought with a large enough effect; inconclusive = small, poorly fitted or top-dose-only effect, or another doubt; inactive = no such curve, though single readings can be large; an effect the other way counts as inactive or inconclusive. % is scaled to controls: 0 for no effect and ±100 for the full control effect; potency is read from the fitted curve at half-maximal effect.

SMILES	HEK cytotox	FLuc inh	hNpr1 antagonist	GPT2 inhibitor	3T3 cytotox
CCc1nc2c(c(-c3ccc(O)cc3)n1)CN(Cc1cccc3ccccc13)CC2	89µM*	i	-21%	i	?
CN1CCC(NC(=O)C2(C)CN(Cc3ccccc3)Cc3ccc(Nc4ccccc4)nc32)CC1 (stereo not given)	18µM*	i	-3%	i	16µM*
CCN(C)S(=O)(=O)NCC1CCN(c2cnn(C)c(=O)c2)C1 (stereo not given)	i	i	0%	1%	-3%
Cc1noc(-c2ccc(OC(F)(F)F)cc2)c1C(=O)NCCC(c1ccccc1)c1ccccc1	35µM*	i	-12%	?	?
CCOC(=O)C1CCCN(C(=O)CC(c2ccc3c(c2)OCO3)c2cn(CC)c3ccccc23)C1 (stereo not given)	?	i	-15%	?	40µM*
COc1ccc2c(c1)nc1n2[C@@H](CNCc2ccc3c(c2)OCO3)COC1	56µM*	i	?	-38%[88.5 µM]	?
CC(C(=O)NCc1nc2ccccc2n1C)C1CCOCC1 (stereo not given)	-5%	i	9%	i	?
CC(C)NC(=O)c1cc(C(C)(C)C)c2cccn2n1	-11%[172 µM]	.	.	2%[88.5 µM]	-6%[138 µM]
COCCOc1ncccc1-c1noc([C@@H]2CCCN2Cc2cccc(C#N)c2)n1	?	i	1%[70.6 µM]	-3%[88.5 µM]	-16%[174 µM]
CC(C)OCCCNC(=O)C1Cn2cccc2C(=O)N1 (stereo not given)	1%	i	-2%	i	i
Cn1nc(C2CCNC2)c2c(C(=O)N3CCC(F)CC3)cc(C3CC3)nc21 (stereo not given)	3%	.	.	i	i
COc1ccc2cc(C3CN(C(=O)c4cccn4C)CCO3)ccc2c1 (stereo not given)	?	4.5µM*	16µM*	?	40µM*
COCC1CN(C(=O)c2ccnn2C)CC12CCOCC2 (stereo not given)	-6%	i	1%	i	i
c1cc(-c2cc(-c3ccncc3)c3cncn3c2)c2[nH]ncc2c1	-45%[172 µM]	i	-24%[70.6 µM]	-30%[88.5 µM]	-45%[138 µM]
Cc1ccc(C2NC(=O)N(CC(=O)Nc3ccc(Br)cc3F)C3=C2C(=O)OC3)cc1 (stereo not given)	35µM*	i	-22%	-19%	?
COc1cc(C)c(-c2nc(Cn3cccn3)c(C)o2)cc1C	?	i	9%	?	-13%
COc1cccc(-c2cc3c(=O)n(CCNC(=O)Cc4cccs4)ccn3n2)c1	?	16µM*	-15%	i	-28%
O=C(NCc1ccccc1)c1ccc2nnc(-c3cc(C(F)(F)F)cc(C(F)(F)F)c3)n2c1	40µM*	.	.	4%	?
O[C@@H]1C[C@@H](c2nc(-c3ccc(F)cc3)no2)N(CC2CCCCC2)C1	-24%[172 µM]	?	0%[70.6 µM]	i	-17%[174 µM]
CC(=O)N1CCc2nn(CC(=O)Nc3cc(F)cc(F)c3)c(=O)cc2C1	-6%	i	-1%	i	i
COc1ccc(C(=O)N2CCC3(CC2)NC(=O)N(Cc2ccccc2)C3=O)cc1F	?	i	?	3%	-20%
CCOc1ccc(CC(=O)NCCn2ccn3nc(-c4cccc(OC)c4)cc3c2=O)cc1	?	?	-8%	-3%	?
CC(C)c1ccc(CC(=O)N2CCCc3ncc(C(=O)NCCOc4ccccc4)cc32)cc1	40µM*	?	?	-18%	?
CCCNc1cc(N2CCC(CCC(=O)NCC)CC2)ncn1	i	i	-14%	-2%	-7%
Cc1oc2ccn(Cc3ccc(F)cc3)c(=O)c2c1C(=O)NC1CCCCCC1	35µM*	i	-28%	-9%	?
O=C(CCCn1cncn1)N1C[C@H](CO)C[C@H](CN2CCOCC2)C1	0%	i	-3%	-30%	i
